These results are taken from PubChem BioAssay (NCI).

The panel holds about 83,000 compounds, 20% with a hit somewhere; the sample as a whole holds those more often.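 Treatment: one concentration, 48 hours, 96-well format. Scoring: percent growth, with anything below 10 considered active.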 Unmarked numbers belong to inactive results. Active and inactive are the calls of the source.

The assay has as its system HS 578T breast. The assay is described as follows: NCI-60 one-dose screen, 48 h (100 = growth as untreated, 0 = no growth, -100 = all killed). The following applies: 10 µM unless noted. As for the experimental part: Growth inhibition of the HS 578T human tumor cell line is measured as a screen for anti-cancer activity. Cells are grown in 96 well plates and exposed to the test compound for 48 hours. Compounds are tested at a single concentration, which is 10^-5 M for most compounds. The reported endpoint is percent growth (GI% or GIPRCNT), where numbers from 0 - 100% represent growth inhibition, and numbers from -100% - 0 represent cell death. For example, a value of 40 represents 60% growth inhibition. A value of 0 means no net growth occurred over the course of the experiment. A value of -40 indicates 40% of cells at the beginning of the experiment died by the end of the experiment. A value of -100 means all cells are dead at the end of the experiment.
NCI-60 Human Tumor Cell Lines Screen was performed using the standard one-dose NCI protocol, which is described in more detail at https://dtp.cancer.gov/discovery_development/nci-60/default.htm.
Compounds with GIPRCNT values below 10 were considered active. Activity score was based on GIPRCNT using the following formula: […]
Score is 0 for GIPRCNT values of 100 or above, 50 for GIPRCNT values of 0, and 100 for GIPRCNT values of -100.
On to `O=C(Nc1cccc(Cl)c1)Nc1ccccc1Cl`, for which the growth is 90.7%.
`CC[C@H](C)[C@H](N)C(=O)O`: the growth is 91.7%.
Under `CCN1C(=O)/C(=C/N2N=C(c3ccc(Cl)cc3)CC2c2ccc(OC)cc2)SC1=S` (stereo not given) stands 95.2%; under `Cc1ccc2c(C)c3c(ccc4ccccc43)c[n+]2c1`, 77.8%; under `CCCCc1nc(Cl)c(C2CC(c3ccc(S(N)(=O)=O)cc3)=NN2c2cc(Cl)cc(Cl)c2)[nH]1` (stereo not given), 36.9%.
On to `CC1OC(n2c3ccccc3c3c4c(c5c6ccccc6[nH]c5c32)C(=O)N(CCN2CCOCC2)C4=O)CC(O)C1O` (stereo not given), for which the growth was 63.6%.
Under `COc1ccc(-c2cc(-c3cn(-c4cccc(Cl)c4)nc3-c3ccc(OC)cc3)[nH]c(=S)n2)cc1` stands 88.7%; under `Nc1ncnc2c1N=C(c1ccc3c(c1)OCO3)CC(c1ccc(Cl)cc1)N2` (stereo not given), 70.2%; under `CC(C)CCSc1nc(Nc2ccccc2)c(C#N)c(-c2ccc(F)cc2)n1`, 49.5%.
Take `CCCCCCCCN=C(NCCCCCCCC)SCc1cccc2ccccc12`: the growth is -55.3% (active).
As to `OC(COCc1ccccc1)COCc1ccccc1`, the growth was 122%.
As for `CCOC(=O)c1ccc2c(c1)nc(-c1ccc(Cl)cc1)n2-c1cc(C(C)(C)C)[nH]n1`, the growth is 53.9%.
Under `C=CCOC(=O)C1=C(C)NC2=C(C(=O)CC(C)(C)C2)C1c1ccc(OC)cc1` (stereo not given) stands 90.6%; under `CC(C)(c1ccccc1)c1cc(O)c(C(C)(C)c2ccccc2)cc1O`, 47.4%; under `CCCCCCCCCCCCCCCCCC(=O)OCCCCCCCCCCCCC`, 122%.
Under `COc1ccc2nc3cc(Cl)ccc3c(NC(=O)CSc3ccc(Cl)cc3)c2c1` stands -43.2% (active); under `Cc1ccc(C)c(NC(=O)c2sc3c(=O)[nH]cnc3c2C)c1`, 78.9%.
With `CC(C)(C)[Si](C)(C)OC1[C@@H](O[Si](C)(C)C(C)(C)C)[C@@H](CNC(=O)NC(=O)NC(=O)CI)O[C@H]1n1cnc2c(NC(=O)Nc3ccccc3)ncnc21` (stereo not given in full), the growth was 67.4%.
For `CN(C)CCCN1c2ccccc2CCc2ccccc21`, the growth is 103%.
Under `Cc1cc(Nc2c3ccccc3nc3ccccc23)ccc1NS(C)(=O)=O` stands 52.4%; under `CS(=O)(=O)c1ccc(C(=O)N2N=C(c3ccccc3)CC2c2ccc3c(c2)OCO3)cc1` (stereo not given), 95.7%.
For `COc1ccc2nc3ccccc3c(NCc3ccc(Cl)cc3)c2c1`, the growth is 36%.
Under `CCCCCCCCOC(=O)C(C)OC(=O)OCCOCCOC(=O)OC(C)C(=O)OCCCCCCCC` (stereo not given) stands 102%; under `NC(N)=N/N=C/c1cccc(Cl)c1Cl`, 71.3%; under `CN1C(=O)N(C)C2C1NN=c1s/c(=C\c3ccc(Br)cc3)c(=O)n12` (stereo not given), 11.6%.
To `CC(=O)O[C@H]1CC[C@]2(C)[C@H]3CC=C4[C@@H]5CC(C)(C)CC[C@]5(C(=O)OCC(COC(=O)C(Cl)Cl)(COC(=O)C(Cl)Cl)NC(=O)C(Cl)Cl)CC[C@@]4(C)[C@]3(C)CC[C@H]2C1(C)C` belongs 83.9%.
Regarding `COc1cc2c(cc1OC)-c1cc(OC)c(OC)cc1C(CN(C)C)C2` (stereo not given), the growth was 10.3% [100 µM].
Under `Cc1ccc([C@H]2c3[nH]c4ccccc4c3C[C@H]3C(=O)N(CCCCCCC(=O)NO)CC(=O)N23)cc1` stands 52.5%; under `CC(C)(C)c1ccc(C(=O)Nc2sc3cc(O)ccc3c2C(N)=O)cc1`, 96.1%; under `CCCCCCCCCCCC1=NC(C)(C)CN1CC(C)O` (stereo not given), 71.6%.
In the case of `CCC1=CC2CN(C1)Cc1c([nH]c3ccccc13)[C@@](C(=O)OC)(c1cc3c(cc1OC)N(C)[C@H]1[C@@](O)(C(=O)OC)[C@H](OC(C)=O)[C@]4(CC)C=CCN5CC[C@]31[C@@H]54)C2` (stereo not given in full), the growth is 29.1%.
Consider `CCOC(=O)Cc1cc(Br)c(OCc2ccccc2)c(Br)c1`, for which the growth is 101%.
Under `CCN(CC)CCNC(=O)n1cc(-c2ccncc2)c(-c2cc(Cl)cc(OC)c2)n1` stands 88%; under `COc1ccc(Oc2nc(Nc3ccc(N4CCOCC4)cc3)ncc2NC(=O)Nc2cccc(OC)c2)cc1`, 60.5%; under `Clc1ccccc1CNc1c2ccccc2nc2ccccc12`, 50%.
As to `Cc1csc(N/N=C/c2ccncc2)n1`, the growth is 104%.
Turning to `COc1cccc(/C(C)=N/NC(=O)CSc2nc3ccccc3c(=O)n2CCc2ccc(S(N)(=O)=O)cc2)c1`, the growth is 29.8%.
As for `O=[N+]([O-])c1ccc(N/N=C/c2ccccc2O)nc1`, the growth was 79.7%.
Under `NS(=O)(=O)c1ccc(CCn2c(SCC(=O)N/N=C/c3cc4ccccc4[nH]3)nc3ccccc3c2=O)cc1` stands 64.6%; under `COc1cc(NCC(O)CN(CC(C)C)CC(C)C)c2ncccc2c1` (stereo not given), 84.7%.
